Reference: the supplement of paper PMC12669032

system: Lactobacillus paracasei; assay: growth AUC relative to DMSO control (median of replicates) (fraction); higher = more growth (less inhibition), active = hit call of the paper; details: 20 µM; 24 h
Method in brief: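 For each compound at 20 µM (1% DMSO), gut bacterial monocultures seeded at OD600 0.05 grew anaerobically in mGAM at 37 °C in round-bottom 96-well plates. Hourly OD600 readings over 24 h gave growth curves whose minimum OD was set to 0. Area under these curves was normalised to the plate median of solvent-only wells, or to row and column medians on the industrial chemical plate. Values are medians of three biological replicates grown on separate days.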

Growth AUC, inactive:
N#Cc1cc(Cl)c(O)c(Cl)c1 1.03
CCc1cccc(C)c1N(C(=O)C(=O)O)C(C)COC (centres undefined) 0.852
CCC([O-])=C1C(=O)CC(C(=O)[O-])CC1=O.[Ca+2] (centres undefined) 0.91
COC1CCC2(CC1)NC(=O)C(c1cc(C)ccc1C)C2O (centres undefined) 1.03
O.O=C(Nc1ccc(Cl)c(Cl)c1)Nc1cc(Cl)ccc1Oc1ccc(Cl)cc1S(=O)(=O)[O-].[Na+] 0.906
NC(=O)c1nn(-c2c(Cl)cc(C(F)(F)F)cc2Cl)c(N)c1S(=O)C(F)(F)F (centres undefined) 0.982
Cc1nn(C)c(F)c1C(=O)Nc1ccccc1C(C)CC(C)C (centres undefined) 0.97
CCOC(=O)c1nc(C(Cl)(Cl)Cl)n(-c2ccc(Cl)cc2Cl)n1 1
CCCCOCN(C(=O)CS(=O)(=O)[O-])c1c(CC)cccc1CC.[Na+] 0.957
CCc1cccc(CC)c1N(COC)C(=O)CS(=O)(=O)[O-].[Na+] 1.02
CCN(CC)C(=O)c1cccc(C)c1 0.977
COC(=O)c1c(Cl)ccc(Cl)c1OC 0.921
CCN(CC)c1nc(C)cc(=O)[nH]1 0.989
CC(C)CNC(=O)N1CCNC1=O 1.04
COC(=O)c1ccccc1S(=O)(=O)NC(=O)n1nc(OCC(C)O)n(C)c1=O (centres undefined) 1.03
CCCNCCOc1c(Cl)cc(Cl)cc1Cl 0.966
CCCCCCCC/C=C\CCCCCCCCCCCC(=O)O 0.991
S=C([S-])NCCNC(=S)[S-].S=C([S-])NCCNC(=S)[S-].[Mn+2].[Zn+2] 1.08
Cc1cc(C)cc(OCC(C)Nc2nc(N)nc(C(C)(C)F)n2)c1 (centres undefined) 0.993
CCOc1ccc(C2(C(=O)OC(C#N)c3cccc(Oc4ccccc4)c3)CC2(Cl)Cl)cc1 (centres undefined) 1
CCNc1nc(NCC)nc(OC)n1 0.977
O=c1cccc2n1CCn1c-2cccc1=O 1.02
CCOCOc1ccc(C(=O)Nc2cccc(Cl)c2Cl)cc1 0.985
Cn1cc(C(=O)Nc2ccccc2-c2cc(F)c(F)c(F)c2)c(C(F)F)n1 0.943
CCOCN(C(=O)C(=O)O)c1c(C)cccc1CC 1.05
NC(Cn1cncn1)C(=O)O (centres undefined) 0.977
N#Cc1ccc(CC(=NNC(=O)Nc2ccc(OC(F)(F)F)cc2)c2cccc(C(F)(F)F)c2)cc1 (mixture of isomers) 0.959
C=O 1.06
COC(=O)c1ccc(C(=O)OC)cc1 0.958
N#Cc1c(N)nc(NC2CC2)nc1N 0.972
C#CCN(C)c1c(C#N)cnn1-c1nn2c(c1Cl)CCCC2 1.05
NS(=O)(=O)[O-].[NH4+] 0.997
O=C(O)Cc1c[nH]c2ccccc12 1.06
CCc1nc2ncnn2c(N)c1CCCC(=O)O.Cl 1.1
Cc1cc(C)cc(O)c1 0.958
CCOC(=O)/C(Cl)=C/c1cc(N2C(=O)C3=C(CCCC3)C2=O)ccc1Cl 0.473
c1ccc2c(c1)Cc1ccccc1-2 1.05
CCSc1nc(NC(C)C)nc(NC(C)C)n1 0.896
c1ccc2cc3ccccc3cc2c1 0.923
